Compound activity (PubChem BioAssay)
Hits are enriched below; roughly 15% of the tested compounds scored in any of these assays.
ALOX12 inh – inhibitors of human 12S-lipoxygenase ALOX12. 580,000 tested, 1.1% active. Potency, µM (highest dose often 108 µM), for inactives: at the highest dose activity change, negative = inhibition, usual class: inhibitors. purified 12hLO, xylenol orange hydroperoxide absorbance
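Purified human 12hLO at 150 nM in 25 mM Hepes, 0.01% Triton X-100, pH 7.0, preincubated 15 min at room temperature with compound. Reaction started with 40 uM arachidonic acid, 30 min at room temperature. Hydroperoxide measured by Fe-xylenol orange, 573/405 nm absorbance ratio.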
DT40 TDP1 no CPT – qHTS for Inhibitors of human tyrosyl-DNA phosphodiesterase 1 (TDP1): qHTS in cells in absence of CPT | DT40 Tdp1-/- hTDP1 cells, no CPT, ATP luminescence, 48 h | Potency, µM (top dose mostly 46.2 µM), for the others: at the highest dose activity change, negative = growth inhibition, actives largely listed as inhibitors | 420,000 tested, 15% active; also: nearly all actives have a fitted effect of over 55% in size
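Chicken DT40 Tdp1-/- cells complemented with human TDP1, screened without camptothecin (DMSO vehicle only), 400 cells/well. Compounds pin-transferred, cells incubated at 37 °C for at least 48 hr. Growth read as ATP-dependent luminescence (CellTiter-Glo, 30 min at RT).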
RORgamma inh – inhibitors of mouse ROR gamma transcriptional activity; 310,000 tested, 5.4% active; Drosophila S2 Gal4-RORgamma UAS-luciferase reporter, 20 h; Potency, µM (top dose mostly 53.6 µM), inactives show top-dose activity change, negative = inhibition, usual class: inhibitors; AID 2551; also: nearly all actives have a fitted effect of over 60% in size
Target sequence (P51450 whole entry, looked up, the tested form may be a part): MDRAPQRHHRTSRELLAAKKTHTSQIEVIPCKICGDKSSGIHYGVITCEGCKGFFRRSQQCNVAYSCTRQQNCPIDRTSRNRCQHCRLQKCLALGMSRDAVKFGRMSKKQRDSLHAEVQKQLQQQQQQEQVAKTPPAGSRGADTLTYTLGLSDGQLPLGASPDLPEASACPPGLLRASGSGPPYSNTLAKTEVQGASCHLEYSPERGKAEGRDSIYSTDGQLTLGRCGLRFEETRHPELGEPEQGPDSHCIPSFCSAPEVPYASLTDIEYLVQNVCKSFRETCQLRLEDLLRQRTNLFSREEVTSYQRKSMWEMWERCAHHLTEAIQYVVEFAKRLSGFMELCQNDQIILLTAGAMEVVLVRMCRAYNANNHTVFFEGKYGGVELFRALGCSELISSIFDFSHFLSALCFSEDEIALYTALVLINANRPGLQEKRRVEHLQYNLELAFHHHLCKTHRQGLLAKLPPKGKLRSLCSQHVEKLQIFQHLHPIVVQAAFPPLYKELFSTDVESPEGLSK
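Compounds are pin-transferred onto Drosophila Schneider cells expressing a copper-inducible Gal4–ROR gamma transactivation domain fusion. After 1 hr, copper sulfate is added to 700 uM final; luciferase is read 20 hr later.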
DT40 TDP1 CPT – DT40-hTDP1 cell growth loss with CPT | Potency, µM (titrated, usually from 46.2 µM), for the others: at the highest dose activity change, negative = growth inhibition, usual class: inhibitors | 420,000 tested, 12% active | chicken DT40 Tdp1-/-;hTDP1 cells + 20 nM CPT, ATP luminescence, 48 h; also: nearly all actives have a fitted effect of over 55% in size
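Cell growth measured by CellTiter-Glo luminescence after a minimum 48 h, 37 C compound exposure with 20 nM CPT in Tdp1-knockout DT40 cells stably expressing hTDP1, seeded 400/well; qHTS titration format.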
Gal4-VP16 FLuc – counter-screen for ROR gamma inhibitors: Gal4-VP16 reporter. Drosophila S2 Gal4-VP16 UAS-luciferase, luminescence, 20 h. Potency, µM (highest dose often 53.6 µM), for the others: at the top dose activity, negative = inhibition, actives largely listed as inhibitors. 310,000 tested, 3.5% active;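 also: Gal4-VP16 expression switched on by copper sulfate through the metallothionein promoter; nearly all actives have a fitted effect of over 50% in size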
ELG1 repair inh – blocks ELG1-dependent DNA repair in HEK293T cells. HEK293T ELG1-luciferase reporter, luminescence, 16 h; DNA damage induced by 5-fluorouridine. Potency, µM (highest dose often 46.1 µM), for the others: top-dose activity change, negative = inhibition, usual class: inhibitors. 330,000 tested, 2.3% active. AID 504467; also: nearly all actives have a fitted effect of over 55% in size
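In this reporter screen, reduction of luminescence relative to DMSO vehicle indicated activity. Compounds and 5-fluorouridine were added together to 2,000 cells per well, incubated for 16 hr at 37 °C, then developed with ONE-Glo.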
* marks the source's active call; other numbers are inactive results; ? = inconclusive; . = no result shown; [ ] = another dose, or the depositor's remark. Calls follow the shape of the dose curve; as a rule, active = well fitted curve in the direction sought with a large enough effect; inconclusive = small, poorly fitted or top-dose-only effect, or another doubt; inactive = no such curve, though single readings can be large; an effect the other way counts as inactive or inconclusive. % is scaled to controls: 0 for no effect and ±100 for the full control effect; potency is read from the fitted curve at half-maximal effect.

SMILES	ALOX12 inh	DT40 TDP1 no CPT	RORgamma inh	DT40 TDP1 CPT	Gal4-VP16 FLuc	ELG1 repair inh
CC(=O)c1ccc(N2CCN(S(=O)(=O)c3ccc(-c4cnc(C5CC5)o4)cc3)CC2)cc1	-28.4%	?	-7.0%	3.26µM*	0.5%	?
NC(N)=N/N=C/c1cc([N+](=O)[O-])ccc1O	-15.9%	1.8%	17.7%	5.1%	-7.7%	10.7%
COc1ccc(Cl)cc1NCCC(O)c1ccc(F)cc1 (centres undefined)	0.0%	9.2µM*	20.7%	18.4µM*	1.1%	-1.0%
CCCC[N+](CC#CCO)(CC#Cc1ccccc1)CCCC	0.9%	9.2µM*	13.2%	?	2.0%	-14.9%
CCn1nc(C(=O)Nc2nc(-c3ccc4c(c3)OCCO4)cs2)c2ccccc2c1=O	0.7%	.	.	.	.	.
CCCOc1ccc(NC(=O)c2cccc(Cl)c2)c2cccnc12	25.1%	.	.	.	.	.
c1cc(-c2cc(-c3cn[nH]c3)c3cncn3c2)cc(N2CCOCC2)c1	24.7%[176 µM]	.	.	.	.	.
CC1CC(C)CN(S(=O)(=O)c2ccccc2[N+](=O)[O-])C1 (centres undefined)	4.8%	13µM*	-3.8%[10 µM]	13µM*	-3.2%	-4.6%
CCONC(=O)c1cccc(NC(=O)c2cccs2)c1	3.4%	.	.	.	.	.
COc1ccc(NC(=O)CN(c2ccc(C(C)C)cc2)S(=O)(=O)c2c(C)noc2C)cc1OC	0.7%	?	-14.0%	?	-1.4%	?
Cn1cccc1C(=O)N1CCC2(CC1)C(=O)NCN2Cc1ccc(Cl)cc1	26.4%	.	.	.	.	.
C=CC[C@@H](CC(=O)N(CCO)Cc1ccccc1)C(=O)N[C@H](COC(=O)[C@@H](CC=C)Cc1ccc(F)cc1)Cc1c[nH]c2ccccc12	?	?	.	?	.	20.6µM*
CCCN1CCC(=O)N([C@H](CSc2ccc(Br)cc2)c2ccccc2)CC1	?	16.4µM*	-18.0%	?	-1.4%	?
C=CS(=O)(=O)N(Cc1ccccc1Br)[C@H](CO)CC(C)C	?	10µM*	.	23.1µM*	.	.
Cc1csc(NC(=O)Cc2ccc(Br)cc2)n1	17.8%	-5.9%	?	7.7%	27.7%	?
COC(=O)[C@]1(C#N)CC(=O)N([C@H](c2ccccc2)[C@H](O)c2ccccc2)[C@@H]1c1ccccc1	2.0%	.	.	.	.	.
Cc1cc(Br)cnc1NC(=S)Nc1ccc(F)cc1F	14.1µM*	?	6.31µM*	-13.0%	?	2.6%
CC(=O)N/C(=C/c1ccccc1)c1sc2ccccc2[n+]1CCCCI	.	11.2µM*	.	20µM*	.	.
CCc1nc2c(OCC(=O)c3ccc(Cl)cc3Cl)cccn2c1N(C=O)Cc1ccc(OC)cc1	?	18.4µM*	.	23.1µM*	.	.
Cc1nn(-c2ccc(F)cc2)c(C)c1CN1CCCn2nc(CO)cc2C1	1.0%	.	.	.	.	.
c1ccc(-c2nc(NCc3cccnc3)c3oc4ccccc4c3n2)cc1	15.8µM*	?	-1.7%	?	0.5%	23.1µM*
COc1ccc2[nH]cc(CCNc3ncncc3-c3ccoc3)c2c1	-8.7%	7.31µM*	-6.2%	4.61µM*	11.2µM*	.
Cc1ccc(NC(=O)CCC(=O)NNC(=S)Nc2ccccc2)c(C)c1	-5.9%	-0.8%	15.3%	5.6%	2.6%	-6.1%
COc1cc(F)ccc1-c1ccnc2ncnn12	5.9%	.	.	.	.	.
CCN(CC)S(=O)(=O)c1ccc(NC(=S)NC(=O)C2CCC2)cc1	141.2%	?	.	18.4µM*	.	?
SMILES	ALOX12 inh	DT40 TDP1 no CPT	RORgamma inh	DT40 TDP1 CPT	Gal4-VP16 FLuc	ELG1 repair inh
CCCn1nc(C(=O)NNC(=O)c2cccc(S(=O)(=O)NC(C)C)c2)c2ccccc2c1=O	-4.2%	-8.5%	-3.9%	-11.2%	10.6%	?
COc1ccc(CC(=O)Nc2sc3c(c2C(=O)Nc2ccccc2)CCCCC3)cc1	-21.3%	?	.	-68.5%	.	.
COc1cc(OC)c(NC(=O)c2cc3ccccc3cc2O)cc1Cl	-10.0%	?	.	10.3µM*	.	.
COc1ccc(NC(=O)c2nn(C)c3c2CCc2sccc2-3)cc1OC	-6.5%	.	.	.	.	.
CCOc1cc(NC(=S)NCC(C)C)c(OCC)cc1NC(=O)c1ccco1	?	?	5.01µM*	14.6µM*	7.94µM*	-16.9%
Cc1ccc(Cn2cccc2C2=NC(C)CO2)cc1 (centres undefined)	21.1%	-15.4%	17.8µM*	-5.2%	-6.9%	-0.6%
O=C(N/N=C\c1ccc[nH]1)C1COc2ccccc2O1 (centres undefined)	0.0%	-0.2%	11.2µM*	6.5%	?	5.7%
COc1cccc(/C=N/N2C(=O)CSC2=S)c1O	35.5µM*	?	3.98µM*	?	4.47µM*	?
COc1ccc(OC)c(CNCc2c(C(=O)O)c(C)n(Cc3ccc(F)cc3Cl)c2C)c1	1.4%	.	.	.	.	.
COc1ccc(C(CNC(=O)c2ccc(-c3ccccc3Cl)o2)N2CCCC2)cc1 (centres undefined)	?	4.11µM*	.	5.17µM*	.	.
